About 7,900 targets were measured; listed, in parts, are those with a hit and a random draw of the rest. About 0.6% of all pairs of compound and target were hits. Unmarked numbers belong to inactive results.
Key:
Assay in all cases: log2 fold change, soluble protein after heating vs DMSO (PISA); higher = thermal stabilisation; K562 cells, 10 uM, 30 min; active = over 0.2 and 3.5 SD of the protein, either way, in both replicates (recomputed)
bafetinib = compound: Cc1ccc(NC(=O)c2ccc(CN3CC[C@H](N(C)C)C3)c(C(F)(F)F)c2)cc1Nc1nccc(-c2cncnc2)n1 [bafetinib]
How it was run: (§1)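 K562 cells at 2×10^6 cells/mL were treated with 10 μM compound for 30 min. Aliquots were heated for 3 min across 48°C-58°C, pooled, and extracted in PBS with 0.5% NP-40 at 4°C; soluble protein was the supernatant after 21,000xg for 90 min. Soluble protein was quantified by TMTpro 16plex LC-MS/MS with channel sums equalised, and reported as log2 fold change in thermal stability against DMSO controls, with values from duplicates.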

[1] = compound: Cc1cccc(CC(=O)N2CCc3c2ccc(-c2cn(C)c4ncnc(N)c24)c3F)n1
How it was run: as §1

nilotinib = compound: Cc1cn(-c2cc(NC(=O)c3ccc(C)c(Nc4nccc(-c5cccnc5)n4)c3)cc(C(F)(F)F)c2)cn1 [nilotinib]
How it was run: as §1

[2] = compound: Cc1nc(Nc2n[nH]c3c2CN(C(=O)N[C@H](CN(C)C)c2ccccc2)C3(C)C)c2sccc2n1
How it was run: as §1

dasatinib = compound: Cc1nc(Nc2ncc(C(=O)Nc3c(C)cccc3Cl)s2)cc(N2CCN(CCO)CC2)n1 [dasatinib]
How it was run: as §1

[3] = compound: Cc1ncc(-c2ccnc(Nc3ccc(S(C)(=O)=O)cc3)n2)n1C(C)C
How it was run: as §1

[4] = compound: Cn1cc(-c2ccc3c(c2)CCN3C(=O)Cc2cccc(C(F)(F)F)c2)c2c(N)ncnc21
How it was run: as §1

[5] = compound: Cn1cc(-c2ccc3nnc(C(F)(F)c4ccc5ncccc5c4)n3n2)cn1
How it was run: as §1

tipifarnib = compound: Cn1cncc1[C@@](N)(c1ccc(Cl)cc1)c1ccc2c(c1)c(-c1cccc(Cl)c1)cc(=O)n2C [tipifarnib]
How it was run: as §1

mubritinib = compound: FC(F)(F)c1ccc(/C=C/c2nc(COc3ccc(CCCCn4ccnn4)cc3)co2)cc1 [mubritinib]
How it was run: as §1

[6] = compound: NC(=O)Nc1cc(-c2cccc(F)c2)sc1C(=O)N[C@H]1CCCNC1
How it was run: as §1

[7] = compound: NC(=O)c1cnc(N[C@@H]2CCCC[C@@H]2N)nc1Nc1cccc(-n2nccn2)c1
How it was run: as §1

[8] = compound: NC1(c2ccc(-c3nc4ccn5c(=O)[nH]nc5c4cc3-c3ccccc3)cc2)CCC1
How it was run: as §1

[9] = compound: NCC(=O)Nc1ccc(-n2nc(C(F)(F)F)cc2-c2ccc3c(ccc4ccccc43)c2)cc1
How it was run: as §1

entinostat = compound: Nc1ccccc1NC(=O)c1ccc(CNC(=O)OCc2cccnc2)cc1 [entinostat]
How it was run: as §1

vorinostat = compound: O=C(CCCCCCC(=O)Nc1ccccc1)NO [vorinostat]
How it was run: as §1

citarinostat = compound: O=C(CCCCCCNC(=O)c1cnc(N(c2ccccc2)c2ccccc2Cl)nc1)NO [citarinostat]
How it was run: as §1

silmitasertib = compound: O=C(O)c1ccc2c(c1)nc(Nc1cccc(Cl)c1)c1ccncc12 [silmitasertib]
How it was run: as §1

[10] = compound: O=C1NC(=O)C(c2cnc3ccccn23)=C1c1cn2c3c(cc(F)cc13)CN(C(=O)N1CCCCC1)CC2
How it was run: as §1

[11] = compound: c1cc(OCCN2CCCCC2)cc(-c2n[nH]c3ccc(-c4nnc[nH]4)cc23)c1
How it was run: as §1

Sequence of UniProt Q7Z7A3 (Q7Z7A3 whole entry, looked up): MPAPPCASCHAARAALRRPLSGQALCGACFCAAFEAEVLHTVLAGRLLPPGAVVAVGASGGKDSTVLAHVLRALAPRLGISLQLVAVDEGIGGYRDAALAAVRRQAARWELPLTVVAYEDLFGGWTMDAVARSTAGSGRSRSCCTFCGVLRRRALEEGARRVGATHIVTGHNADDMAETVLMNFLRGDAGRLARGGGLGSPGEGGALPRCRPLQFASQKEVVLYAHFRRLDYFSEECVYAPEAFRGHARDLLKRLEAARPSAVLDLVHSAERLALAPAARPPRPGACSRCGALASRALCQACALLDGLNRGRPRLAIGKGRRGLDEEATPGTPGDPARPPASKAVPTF
Sequence of UniProt Q9Y5Q0 (Q9Y5Q0 whole entry, looked up): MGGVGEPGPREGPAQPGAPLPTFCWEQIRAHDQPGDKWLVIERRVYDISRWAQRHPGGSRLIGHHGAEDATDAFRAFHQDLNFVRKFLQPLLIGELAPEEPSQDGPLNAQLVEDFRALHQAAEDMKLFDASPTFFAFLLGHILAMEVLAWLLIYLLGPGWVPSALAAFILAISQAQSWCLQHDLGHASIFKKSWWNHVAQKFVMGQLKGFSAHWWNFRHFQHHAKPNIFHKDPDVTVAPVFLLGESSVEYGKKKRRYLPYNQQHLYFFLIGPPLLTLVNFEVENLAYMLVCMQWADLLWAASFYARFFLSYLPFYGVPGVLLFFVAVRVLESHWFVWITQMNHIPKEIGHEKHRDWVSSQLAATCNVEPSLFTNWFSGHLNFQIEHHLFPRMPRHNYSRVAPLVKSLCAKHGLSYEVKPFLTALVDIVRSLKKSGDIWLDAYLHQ
Sequence of UniProt Q99615 (Q99615 whole entry, looked up): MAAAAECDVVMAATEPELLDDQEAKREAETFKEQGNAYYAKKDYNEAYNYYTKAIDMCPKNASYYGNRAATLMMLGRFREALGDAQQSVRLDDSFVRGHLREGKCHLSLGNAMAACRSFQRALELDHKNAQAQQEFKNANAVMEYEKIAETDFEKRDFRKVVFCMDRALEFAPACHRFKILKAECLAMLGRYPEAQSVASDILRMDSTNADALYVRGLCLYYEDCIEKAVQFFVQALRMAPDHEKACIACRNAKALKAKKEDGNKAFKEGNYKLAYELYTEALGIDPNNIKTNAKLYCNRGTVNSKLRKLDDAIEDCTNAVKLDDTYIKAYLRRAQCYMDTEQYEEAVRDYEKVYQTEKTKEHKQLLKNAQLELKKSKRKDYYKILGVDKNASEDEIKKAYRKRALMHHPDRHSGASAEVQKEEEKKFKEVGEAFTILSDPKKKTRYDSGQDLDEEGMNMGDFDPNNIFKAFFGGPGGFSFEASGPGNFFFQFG
Sequence of UniProt P18074 (P18074 whole entry, looked up): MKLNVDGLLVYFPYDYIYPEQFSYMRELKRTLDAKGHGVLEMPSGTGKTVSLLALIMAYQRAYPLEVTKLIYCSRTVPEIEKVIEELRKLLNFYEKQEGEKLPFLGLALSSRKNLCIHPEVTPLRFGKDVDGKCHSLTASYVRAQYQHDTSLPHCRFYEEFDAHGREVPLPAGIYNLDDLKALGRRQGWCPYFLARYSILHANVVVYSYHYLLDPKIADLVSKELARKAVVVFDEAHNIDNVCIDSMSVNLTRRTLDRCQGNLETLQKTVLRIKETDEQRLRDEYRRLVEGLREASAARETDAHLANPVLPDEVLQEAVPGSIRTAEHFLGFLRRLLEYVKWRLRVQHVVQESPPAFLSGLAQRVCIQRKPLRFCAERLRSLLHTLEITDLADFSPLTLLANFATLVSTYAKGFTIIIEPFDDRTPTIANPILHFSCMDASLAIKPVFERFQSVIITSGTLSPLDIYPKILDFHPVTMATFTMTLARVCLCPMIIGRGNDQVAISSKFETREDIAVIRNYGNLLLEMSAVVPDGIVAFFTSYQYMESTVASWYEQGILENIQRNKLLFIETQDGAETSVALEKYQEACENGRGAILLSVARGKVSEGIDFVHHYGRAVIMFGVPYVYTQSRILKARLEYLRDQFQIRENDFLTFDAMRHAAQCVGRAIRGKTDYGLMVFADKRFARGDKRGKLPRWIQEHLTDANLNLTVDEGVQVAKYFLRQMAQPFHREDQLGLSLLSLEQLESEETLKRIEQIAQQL
Sequence of UniProt P25685 (P25685 whole entry, looked up): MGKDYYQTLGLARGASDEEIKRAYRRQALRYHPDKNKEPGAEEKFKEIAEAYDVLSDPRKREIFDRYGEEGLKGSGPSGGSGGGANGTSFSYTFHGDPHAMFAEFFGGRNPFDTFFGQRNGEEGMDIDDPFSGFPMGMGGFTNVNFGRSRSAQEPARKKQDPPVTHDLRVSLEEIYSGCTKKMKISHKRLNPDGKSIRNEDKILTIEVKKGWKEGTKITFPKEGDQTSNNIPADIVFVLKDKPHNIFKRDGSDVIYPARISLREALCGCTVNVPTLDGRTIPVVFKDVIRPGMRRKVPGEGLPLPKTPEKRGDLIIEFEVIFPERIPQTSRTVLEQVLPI
Sequence of UniProt Q9H2U1 (Q9H2U1 whole entry, looked up): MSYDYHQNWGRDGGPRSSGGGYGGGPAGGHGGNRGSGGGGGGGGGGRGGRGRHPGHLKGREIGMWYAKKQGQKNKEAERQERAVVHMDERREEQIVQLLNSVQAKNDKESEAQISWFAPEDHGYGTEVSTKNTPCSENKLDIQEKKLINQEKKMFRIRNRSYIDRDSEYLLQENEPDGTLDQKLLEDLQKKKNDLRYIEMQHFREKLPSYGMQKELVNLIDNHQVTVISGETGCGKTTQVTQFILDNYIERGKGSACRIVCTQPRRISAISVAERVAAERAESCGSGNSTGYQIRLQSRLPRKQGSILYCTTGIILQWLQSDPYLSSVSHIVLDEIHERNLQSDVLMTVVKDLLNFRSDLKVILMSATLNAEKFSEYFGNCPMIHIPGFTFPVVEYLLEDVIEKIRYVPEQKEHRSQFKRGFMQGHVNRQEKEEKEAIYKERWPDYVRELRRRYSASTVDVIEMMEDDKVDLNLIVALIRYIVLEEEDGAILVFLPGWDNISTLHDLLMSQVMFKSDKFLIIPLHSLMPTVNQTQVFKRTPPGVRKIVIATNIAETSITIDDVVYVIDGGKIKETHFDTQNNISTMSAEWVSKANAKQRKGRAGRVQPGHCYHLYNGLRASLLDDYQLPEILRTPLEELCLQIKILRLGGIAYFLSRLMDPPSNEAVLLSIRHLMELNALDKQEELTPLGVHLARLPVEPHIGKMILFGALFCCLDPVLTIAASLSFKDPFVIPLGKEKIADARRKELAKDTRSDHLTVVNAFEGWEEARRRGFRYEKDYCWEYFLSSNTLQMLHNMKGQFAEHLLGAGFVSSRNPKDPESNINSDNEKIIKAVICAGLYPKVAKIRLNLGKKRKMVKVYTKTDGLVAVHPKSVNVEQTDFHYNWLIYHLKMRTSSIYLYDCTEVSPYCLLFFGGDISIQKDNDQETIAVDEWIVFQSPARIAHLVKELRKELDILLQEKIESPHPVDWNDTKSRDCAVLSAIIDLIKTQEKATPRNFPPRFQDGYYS
Sequence of UniProt Q8IYI6 (Q8IYI6 whole entry, looked up): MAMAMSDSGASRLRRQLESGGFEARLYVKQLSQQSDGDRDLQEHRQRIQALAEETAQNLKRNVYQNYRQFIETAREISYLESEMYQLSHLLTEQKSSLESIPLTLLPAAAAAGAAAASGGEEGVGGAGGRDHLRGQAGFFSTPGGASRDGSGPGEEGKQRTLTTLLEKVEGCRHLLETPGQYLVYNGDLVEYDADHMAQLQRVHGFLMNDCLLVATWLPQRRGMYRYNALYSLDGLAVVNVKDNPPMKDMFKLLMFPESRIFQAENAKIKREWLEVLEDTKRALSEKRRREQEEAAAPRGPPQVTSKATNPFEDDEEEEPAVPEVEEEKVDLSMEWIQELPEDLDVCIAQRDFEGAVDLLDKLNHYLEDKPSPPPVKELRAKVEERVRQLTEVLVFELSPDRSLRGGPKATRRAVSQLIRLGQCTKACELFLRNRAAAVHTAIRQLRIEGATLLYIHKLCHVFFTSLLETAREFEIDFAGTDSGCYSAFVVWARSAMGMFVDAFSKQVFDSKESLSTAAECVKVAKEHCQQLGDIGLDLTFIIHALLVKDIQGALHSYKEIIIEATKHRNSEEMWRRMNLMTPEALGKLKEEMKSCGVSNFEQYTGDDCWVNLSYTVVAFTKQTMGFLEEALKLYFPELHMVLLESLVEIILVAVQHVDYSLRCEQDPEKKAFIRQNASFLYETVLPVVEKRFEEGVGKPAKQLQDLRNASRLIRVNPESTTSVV
Sequence of UniProt Q9NVR5 (Q9NVR5 whole entry, looked up): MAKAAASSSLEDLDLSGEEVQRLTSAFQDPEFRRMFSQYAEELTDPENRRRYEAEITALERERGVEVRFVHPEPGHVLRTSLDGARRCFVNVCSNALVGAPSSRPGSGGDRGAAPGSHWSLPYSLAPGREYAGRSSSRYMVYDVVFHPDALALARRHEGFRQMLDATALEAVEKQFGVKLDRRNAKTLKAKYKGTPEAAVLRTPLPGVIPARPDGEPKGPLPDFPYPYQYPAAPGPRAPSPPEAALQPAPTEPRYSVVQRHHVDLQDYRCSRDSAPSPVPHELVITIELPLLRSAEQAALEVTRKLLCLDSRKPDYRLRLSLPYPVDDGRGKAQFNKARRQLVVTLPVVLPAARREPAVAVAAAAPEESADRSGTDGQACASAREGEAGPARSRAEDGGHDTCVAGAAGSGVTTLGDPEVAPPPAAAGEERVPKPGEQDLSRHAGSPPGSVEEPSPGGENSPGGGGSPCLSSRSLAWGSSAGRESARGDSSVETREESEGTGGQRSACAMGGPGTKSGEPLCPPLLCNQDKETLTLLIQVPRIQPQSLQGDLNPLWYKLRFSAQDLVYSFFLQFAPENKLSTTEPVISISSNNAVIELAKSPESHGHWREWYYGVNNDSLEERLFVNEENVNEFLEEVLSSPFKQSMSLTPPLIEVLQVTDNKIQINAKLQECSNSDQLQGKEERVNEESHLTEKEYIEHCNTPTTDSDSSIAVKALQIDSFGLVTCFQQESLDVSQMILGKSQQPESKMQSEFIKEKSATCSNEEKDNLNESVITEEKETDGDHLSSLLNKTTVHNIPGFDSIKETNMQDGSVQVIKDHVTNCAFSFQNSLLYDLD

| Target | log2 fold change (bafetinib) | log2 fold change [1] | log2 fold change (nilotinib) | log2 fold change [2] | log2 fold change (dasatinib) | log2 fold change [3] | log2 fold change [4] | log2 fold change [5] | log2 fold change (tipifarnib) | log2 fold change (mubritinib) | log2 fold change [6] | log2 fold change [7] | log2 fold change [8] | log2 fold change [9] | log2 fold change (entinostat) | log2 fold change (vorinostat) | log2 fold change (citarinostat) | log2 fold change (silmitasertib) | log2 fold change [10] | log2 fold change [11] |
| --- | --- | --- | --- | --- | --- | --- | --- | --- | --- | --- | --- | --- | --- | --- | --- | --- | --- | --- | --- | --- |
| DNAJC7 (UniProt Q99615) | -0.047 | 0.031 | -0.107 | -0.048 | -0.136 | 0.024 | 0.068 | 0.058 | -0.012 | 0.037 | -0.067 | -0.029 | -0.204 | -0.071 | 0.05 | 0.043 | 0.071 | 0.001 | -0.03 | -0.001 |
| CTSZ (UniProt Q9UBR2) | -1.01 (active) | -0.027 | 0.028 | -0.146 | 0.054 | -0.022 | 0.058 | 0.022 | 0.052 | 0.033 | -0.029 | -0.005 | -0.511 (active) | 0.044 | -0.023 | 0.013 | 0.019 | 0.008 | -0.047 | 0.006 |
| FAM118A (UniProt Q9NWS6) | -0.076 | 0 | -0.092 | -0.216 | -0.314 | -0.039 | -0.019 | 0.135 | -0.128 | 0.043 | 0.052 | -0.129 | -0.351 | 0.015 | 0.149 | 0.054 | -0.289 | 0.166 | -0.088 | 0.322 |
| DNAJB1 (UniProt P25685) | -0.026 | 0.013 | -0.042 | -0.058 | -0.064 | 0.026 | 0.035 | 0.02 | -0.026 | 0.01 | -0.006 | -0.041 | -0.09 | -0.083 | 0.013 | 0.034 | 0.044 | 0.011 | -0.005 | -0.04 |
| DDX46 (UniProt Q7L014) | 0.196 | 0.094 | 0.271 | -1.44 (active) | -0.084 | 0.1 | 0.104 | 0.102 | -0.113 | 0.604 (active) | -0.185 | -0.087 | -0.178 | -0.197 | 0.095 | 0 | 0.103 | 0.018 | -0.243 | 0.084 |
| DYRK1A isoform 2 (UniProt Q13627) | -0.073 | 0.02 | -0.005 | -0.056 | -0.098 | -0.047 | 0.021 | -0.046 | -0.042 | 0.034 | -0.225 (active) | -0.034 | -0.115 | -0.064 | 0.028 | 0.056 | 0 | -0.292 (active) | -0.029 | – |
| EXOC8 (UniProt Q8IYI6) | -0.081 | 0.071 | -0.054 | -0.137 | -0.1 | -0.012 | -0.015 | 0.028 | -0.038 | 0.039 | 0.044 | -0.044 | -0.373 (active) | -0.039 | 0.108 | 0.051 | 0.084 | 0.035 | 0.045 | -0.062 |
| DNAAF2 (UniProt Q9NVR5) | -0.075 | 0.057 | 0.023 | 0.002 | -0.049 | 0 | -0.037 | 0.036 | 0.004 | 0.026 | 0.039 | 0.025 | -0.042 | -0.044 | -0.06 | 0 | -0.034 | 0.016 | -0.003 | -0.03 |
| ERCC2 (UniProt P18074) | 0.094 | 0.061 | -0.014 | -0.175 | -0.185 | -0.022 | 0.05 | 0.01 | -0.062 | 0.114 | -0.015 | -0.011 | -0.109 | 0.004 | 0.014 | 0.045 | 0.103 | -0.052 | -0.092 | -0.039 |
| FADS3 (UniProt Q9Y5Q0) | -0.11 | 0.044 | 0.108 | -0.012 | -0.109 | -0.013 | 0.034 | -0.037 | -0.033 | 0.059 | -0.086 | -0.096 | -0.074 | 0.079 | -0.06 | 0.024 | 0.022 | -0.008 | 0.259 | -0.034 |
| FAAP100 (UniProt Q0VG06) | 0.201 | 0.043 | -0.032 | -0.005 | 0.035 | -0.039 | -0.005 | 0.101 | 0.1 | 0 | 0.009 | 0.039 | -0.076 | -0.031 | -0.05 | 0.048 | -0.012 | -0.051 | 0.197 | -0.053 |
| CTU1 (UniProt Q7Z7A3) | -0.024 | 0.067 | -0.062 | -0.03 | -0.145 | -0.03 | 0.035 | 0.02 | -0.043 | 0.067 | 0.038 | -0.015 | -0.199 | -0.142 | 0.023 | 0.075 | 0.049 | 0.021 | 0 | 0.008 |
| CYFIP1 (UniProt Q7L576) | -0.064 | 0.002 | -0.015 | -0.064 | -0.05 | -0.024 | 0.049 | -0.006 | -0.011 | 0.022 | -0.088 | -0.029 | -0.143 | 0.003 | 0.02 | -0.025 | 0.031 | 0.009 | -0.039 | -0.064 |
| DHRS3 (UniProt O75911) | 0.027 | 0.017 | 0.101 | -0.031 | 0.188 | -0.025 | 0.323 (active) | 0.164 | 0.012 | 0.081 | -0.032 | -0.047 | -0.081 | -0.06 | 0.05 | -0.084 | 0.024 | 0.009 | 0.046 | -0.06 |
| EFCAB14 (UniProt O75071) | -0.008 | -0.056 | 0.084 | 0.011 | 0.075 | 0.003 | -0.123 | -0.048 | -0.062 | 0.081 | 0.024 | 0.218 | -0.123 | -0.006 | 0.007 | -0.057 | 0.181 | 0.022 | -0.031 | -0.075 |
| DHX36 (UniProt Q9H2U1) | 0.065 | 0.015 | -0.066 | 0.052 | -0.01 | 0.045 | -0.076 | -0.059 | 0.002 | -0.128 | 0 | 0.025 | -0.028 | 0.056 | -0.003 | -0.028 | 0.014 | 0.009 | 0.11 | -0.283 (active) |

— the supplement of paper PMC10849652
